Experimental data reported in PubChem BioAssay (NCI).
About 79,000 compounds went through this panel and 15% of them were active in at least one assay; those are over-represented in the sample as a whole. Activity calls are given as the source filed them. Rule as the data show it: active = growth inhibition above about 70%; inactive = the rest.

Experiments:
[1] = NCI Yeast Anticancer Drug Screen. Data for the rad52 strain (AID 147);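 also: 0% = growth of vehicle-treated control cultures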; conditions: S. cerevisiae rad52 mutant growth inhibition, hits give high values
Method in brief: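 Inhibition of yeast growth, referenced to vehicle controls, was the measured output for a strain with defective DNA damage repair.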

[2] = NCI Yeast Anticancer Drug Screen. Data for the wt1 strain (AID 149);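 also: 0% = growth of vehicle-treated wt1 cultures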; conditions: S. cerevisiae wt1 strain (SPY 50644) growth inhibition, hits give high values
Method in brief: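 Using yeast strain wt1, compound-induced growth inhibition was determined against vehicle-treated cultures.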

[3] = NCI Yeast Anticancer Drug Screen. Data for the rad50EPP+ strain (AID 151);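 also: 0% = growth of vehicle-treated control cultures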; conditions: S. cerevisiae rad50 mutant strain, hits give high values
Method in brief: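 Genetically defined yeast (rad50EPP+, DNA damage repair alteration) is grown with compound, and inhibition of growth is expressed relative to vehicle-treated controls.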

[4] = NCI Yeast Anticancer Drug Screen. Data for the mgt1 strain (AID 153); conditions: S. cerevisiae mgt1 mutant growth inhibition, hits give high values
Method in brief: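 In the mgt1 strain, test compounds were added and growth inhibition was determined relative to vehicle-treated controls.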

[5] = NCI Yeast Anticancer Drug Screen. Data for the rad50 strain (AID 155);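 also: 0% = growth of vehicle-only cultures of the same strain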; conditions: S. cerevisiae rad50 strain growth inhibition, hits give high values
Method in brief: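 Relative growth inhibition (compound vs vehicle) was measured in yeast with a defined repair-gene alteration.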

[6] = NCI Yeast Anticancer Drug Screen. Data for the mec2-1 strain (AID 157); conditions: S. cerevisiae mec2-1 strain, hits give high values
Method in brief: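 Each compound was tested on mec2-1 yeast, a strain altered in DNA damage repair or cell cycle control. Growth inhibition is reported relative to vehicle.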

[7] = NCI Yeast Anticancer Drug Screen. Data for the rad14 strain (AID 159);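 also: 0% = growth of vehicle-treated control cultures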; conditions: S. cerevisiae rad14 strain growth inhibition, hits give high values
Method in brief: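 Screen for anticancer potential: a yeast strain altered in DNA damage repair is grown with compound, and reduced growth is quantified against vehicle controls.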

[8] = NCI Yeast Anticancer Drug Screen. Data for the sgs1 mgt1 strain (AID 161);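 also: 0% = growth of cultures given vehicle only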; conditions: S. cerevisiae sgs1 mgt1 strain, hits give high values
Method in brief: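 Genetically altered yeast, compound exposure, growth inhibition relative to vehicle.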

[9] = NCI Yeast Anticancer Drug Screen. Data for the cln2 rad14 strain (AID 165);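 also: 0% = growth equal to vehicle treated cultures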; conditions: S. cerevisiae cln2 rad14 strain, hits give high values
Method in brief: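 Test compounds were added to cln2 rad14 yeast cultures; inhibition of growth was then determined by comparison with vehicle treatment.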

[10] = NCI Yeast Anticancer Drug Screen. Data for the bub3 strain (AID 167); conditions: S. cerevisiae bub3 mutant strain, hits give high values
Method in brief: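 Screening used yeast with an engineered genetic alteration affecting cell cycle control. Compound-exposed cultures were compared with vehicle cultures, and reduced growth was taken as inhibition.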

[11] = NCI Yeast Anticancer Drug Screen. Data for the mlh1 strain (AID 171);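 also: 0% = growth of vehicle-treated control cultures of the same strain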; conditions: S. cerevisiae mlh1 strain growth inhibition, hits give high values
Method in brief: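 Inhibition values reflect reduced yeast growth in the presence of compound, referenced to vehicle controls, using a strain chosen for its alteration in DNA repair or cell cycle control.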

[12] = NCI Yeast Anticancer Drug Screen. Data for the sgs1 strain (AID 173);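 also: 0% = growth of vehicle-only control cultures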; conditions: S. cerevisiae sgs1 mutant, hits give high values
Method in brief: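 Vehicle-treated cultures served as reference for growth inhibition of a yeast strain altered in DNA damage repair or cell cycle control after compound exposure.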

[13] = NCI Yeast Anticancer Drug Screen. Data for the mlh1 rad18 strain (AID 175); conditions: S. cerevisiae mlh1 rad18 strain growth inhibition, hits give high values
Method in brief: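 Inhibition values reflect reduced growth of mutant yeast versus vehicle-treated controls following compound exposure; the mutations affect DNA damage repair.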

[14] = NCI Yeast Anticancer Drug Screen. Data for the rad18 strain (AID 177); conditions: S. cerevisiae rad18 mutant growth inhibition, hits give high values
Method in brief: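 Steps: expose repair-mutant yeast to compound; measure growth; express as inhibition relative to vehicle control.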

[15] = NCI Yeast Anticancer Drug Screen. Data for the wt2 strain (AID 169);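 also: 0% = growth of vehicle-treated yeast cultures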; conditions: S. cerevisiae wt2 strain growth inhibition, hits give high values
Method in brief: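 The panel's yeast strains carry defined changes in DNA repair or cell cycle genes. Each strain is grown with compound, and growth loss is scored relative to vehicle.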

[16] = at 5.0 µM (retest, dose inferred, filed as 0.5)
[17] = at 50.0 µM (retest, dose inferred, filed as 5.0)

Measured: growth inhibition

O=C(Nc1ccccc1)C(=O)C(C(=O)c1ccccc1)C(c1ccccc1)c1ccccc1 (stereo unspecified)
active: [5]; [17] 86% | [5]; at 50.0 µM 82.5% | [6]; [17] 78% | [13]; [17] 74% | [13]; at 50.0 µM 79.8%
inactive: [1]; at 1.2 µM 8% | [1]; at 3.7 µM 10% | [1]; at 11.0 µM 15% | [1]; at 33.0 µM 23% | [1]; at 100.0 µM 36% | [2]; at 1.2 µM 3% | [2]; at 3.7 µM 5% | [2]; at 11.0 µM 4% | [2]; at 33.0 µM 10% | [2]; at 100.0 µM 28% | [3]; at 1.2 µM 0% | [3]; at 3.7 µM 0% | [3]; at 11.0 µM 1% | [3]; at 33.0 µM 2% | [3]; at 100.0 µM -1% | [4]; at 1.2 µM 2% | [4]; at 3.7 µM 1% | [4]; at 11.0 µM 5% | [4]; at 33.0 µM 8% | [4]; at 100.0 µM 42% | [5]; at 1.2 µM 1% | [5]; at 3.7 µM -6% | [5]; [16] 11% | [5]; at 11.0 µM -3% | [5]; at 33.0 µM 26% | [5]; at 100.0 µM 37% | [6]; at 1.2 µM 8% | [6]; at 3.7 µM 7% | [6]; [16] -11% | [6]; at 11.0 µM 10% | [6]; at 33.0 µM 22% | [6]; at 50.0 µM 15.9% | [6]; at 100.0 µM 35% | [7]; at 1.2 µM 3% | [7]; at 3.7 µM 0% | [7]; at 11.0 µM 5% | [7]; at 33.0 µM 18% | [7]; at 100.0 µM 36% | [8]; [16] -5% | [8]; [17] 20% | [8]; at 50.0 µM 29.4% | [9]; [16] 5% | [9]; [17] 53% | [9]; at 50.0 µM 41.2% | [10]; at 1.2 µM 2% | [10]; at 3.7 µM 0% | [10]; [16] -2% | [10]; at 11.0 µM 3% | [10]; at 33.0 µM 9% | [10]; [17] 33% | [10]; at 50.0 µM 58.3% | [10]; at 100.0 µM 18% | [11]; at 1.2 µM 3% | [11]; at 3.7 µM 2% | [11]; at 11.0 µM 3% | [11]; at 33.0 µM 16% | [11]; at 100.0 µM 31% | [12]; at 1.2 µM 2% | [12]; at 3.7 µM 3% | [12]; at 11.0 µM 3% | [12]; at 33.0 µM 32% | [12]; at 100.0 µM 56% | [13]; [16] -13% | [14]; at 1.2 µM 7% | [14]; at 3.7 µM 10% | [14]; at 11.0 µM 22% | [14]; at 33.0 µM 41% | [14]; at 100.0 µM 47%

C/C(=N\NC(=S)SCc1ccccc1)c1ccccn1
active: [1]; at 33.0 µM 93% | [1]; at 100.0 µM 91% | [2]; at 33.0 µM 95% | [2]; at 100.0 µM 94% | [3]; at 11.0 µM 78% | [3]; at 33.0 µM 95% | [3]; at 100.0 µM 92% | [4]; at 11.0 µM 83% | [4]; at 33.0 µM 96% | [4]; at 100.0 µM 92% | [5]; at 33.0 µM 95% | [5]; at 50.0 µM 88% | [5]; at 100.0 µM 92% | [6]; at 11.0 µM 92% | [6]; at 33.0 µM 96% | [6]; [17] 96% | [6]; at 50.0 µM 90.2% | [6]; at 100.0 µM 92% | [7]; at 33.0 µM 94% | [7]; at 100.0 µM 92% | [8]; [17] 95% | [8]; at 50.0 µM 86.2% | [9]; [17] 95% | [9]; at 50.0 µM 86.1% | [10]; at 11.0 µM 82% | [10]; at 33.0 µM 95% | [10]; [17] 95% | [10]; at 50.0 µM 87% | [10]; at 100.0 µM 91% | [15]; at 11.0 µM 72% | [15]; at 33.0 µM 95% | [15]; at 100.0 µM 92% | [12]; at 11.0 µM 78% | [12]; at 33.0 µM 97% | [12]; at 100.0 µM 94% | [13]; [17] 95% | [13]; at 50.0 µM 87.5% | [14]; at 11.0 µM 80% | [14]; at 33.0 µM 96% | [14]; at 100.0 µM 91%
inactive: [1]; at 1.2 µM 15% | [1]; at 3.7 µM 13% | [1]; at 11.0 µM 60% | [2]; at 1.2 µM -13% | [2]; at 3.7 µM -15% | [2]; at 11.0 µM 58% | [3]; at 1.2 µM 40% | [3]; at 3.7 µM 47% | [4]; at 1.2 µM 13% | [4]; at 3.7 µM 24% | [5]; at 1.2 µM 17% | [5]; at 3.7 µM 22% | [5]; [16] 8% | [5]; at 11.0 µM 69% | [5]; [17] 0% | [6]; at 1.2 µM 38% | [6]; at 3.7 µM 51% | [6]; [16] -5% | [7]; at 1.2 µM -10% | [7]; at 3.7 µM -4% | [7]; at 11.0 µM 31% | [8]; [16] -1% | [9]; [16] 3% | [10]; at 1.2 µM 3% | [10]; at 3.7 µM 20% | [10]; [16] 30% | [15]; at 1.2 µM -36% | [15]; at 3.7 µM -25% | [12]; at 1.2 µM 37% | [12]; at 3.7 µM 46% | [13]; [16] -12% | [14]; at 1.2 µM 39% | [14]; at 3.7 µM 53%

N/C(=N\OC(=O)NC(Cl)=C(Cl)Cl)c1cc(C(F)(F)F)cc(C(F)(F)F)c1
active: [1]; at 100.0 µM 98% | [2]; at 100.0 µM 97% | [4]; at 33.0 µM 74% | [4]; at 100.0 µM 97% | [5]; at 50.0 µM 89% | [5]; at 100.0 µM 97%
inactive: [1]; at 1.2 µM -14% | [1]; at 3.7 µM -11% | [1]; at 11.0 µM -2% | [1]; at 33.0 µM 64% | [2]; at 1.2 µM 16% | [2]; at 3.7 µM -13% | [2]; at 11.0 µM -19% | [2]; at 33.0 µM 40% | [3]; at 1.2 µM -30% | [3]; at 3.7 µM -48% | [3]; at 11.0 µM -43% | [3]; at 33.0 µM -35% | [3]; at 100.0 µM 17% | [4]; at 1.2 µM -23% | [4]; at 3.7 µM 7% | [4]; at 11.0 µM 6% | [5]; at 1.2 µM -10% | [5]; at 3.7 µM -20% | [5]; [16] 34% | [5]; at 11.0 µM 6% | [5]; at 33.0 µM 59% | [5]; [17] 54% | [6]; at 1.2 µM -33% | [6]; at 3.7 µM -61%
